This is one part of a sample in which hits are shown more often than they occur.
SARS PLP yeast = blocks SARS-CoV papain-like protease in a yeast assay. S. cerevisiae expressing SARS-CoV PLpro, growth rescue. Potency, µM (top dose mostly 32.9 µM), actives largely listed as activators. hit rate 0.19% among 330,000. AID 485353; calls by dose curve; note: nearly all actives have a fitted effect of over 55% in size
Shiga inhibitor = Shiga toxin inhibition | Vero cells, Shiga toxin protein synthesis inhibition reporter | inhibition, % at 38.7 µM | hit rate 9.2% among 290,000; in the data active = inhibition mostly above about 28%, no sharp cut-off; inactive = mostly below about 43%
AMA1 RON2 block = AMA1-RON2 (P. falciparum) interaction inhibition. AlphaScreen AMA1-biotinylated RON2 peptide binding. Potency, µM (highest dose often 58.2 µM), actives largely listed as inhibitors. hit rate 0.2% among 360,000. AID 720542; note: nearly all actives have a fitted effect of over 45% in size
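AMA1 (3D7) with his tag at 25 nM final met compounds first, then biotinylated RON2 peptide at 25 nM; detection used donor plus acceptor beads, 10 µg/mL apiece, read by AlphaScreen after 30 min at room temperature.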
Cycloheximide cs = counter-screen hit for Shiga toxin inhibitors, cycloheximide; cell reporter, cycloheximide protein synthesis inhibition counterscreen; max response, %; hit rate 12% among 300,000; AID 2314; in the data active = max response mostly above about 13%, no sharp cut-off; inactive = mostly below about 14%; note: read at 38.3 µM for the half of the compounds with a filed dose
AmpC detergent = inhibitors of E. coli AmpC beta-lactamase with detergent. Potency, µM (doses to about 114 µM), actives largely listed as inhibitors. AID 485294. hit rate 0.041% among 370,000. AmpC hydrolysis of nitrocefin, absorbance 480 nm, 0.01% Triton; note: nearly all actives have a fitted effect of over 25% in size
Target sequence (P00811 whole entry, looked up): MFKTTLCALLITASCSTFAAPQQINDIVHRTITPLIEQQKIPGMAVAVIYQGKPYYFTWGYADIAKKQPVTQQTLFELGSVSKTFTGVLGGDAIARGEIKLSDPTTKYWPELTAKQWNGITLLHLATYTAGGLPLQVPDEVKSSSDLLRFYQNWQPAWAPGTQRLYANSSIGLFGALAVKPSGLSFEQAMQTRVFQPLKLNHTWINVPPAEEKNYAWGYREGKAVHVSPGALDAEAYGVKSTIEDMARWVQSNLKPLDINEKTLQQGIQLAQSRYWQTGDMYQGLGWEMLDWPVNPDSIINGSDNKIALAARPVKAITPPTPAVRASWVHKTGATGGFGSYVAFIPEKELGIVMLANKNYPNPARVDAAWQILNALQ
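20 mM phosphate pH 7.0 + 0.01% (detergent screen) or 0.0001% Triton X-100; 5.3 nM AmpC reagent; cpd preinc 15 min RT; nitrocefin (800 uM stock) to start; A480 q20 s × 4 min; Activity was normalised to no-enzyme and no-compound control wells.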
AmpC no deterg = blocks E. coli AmpC beta-lactamase in detergent-free assay | P00811 | Potency, µM (highest dose often 57.1 µM), hits mostly inhibitors | AmpC nitrocefin hydrolysis, absorbance 480 nm, 0.0001% Triton | hit rate 0.52% among 330,000 | AID 485341; note: nearly all actives have a fitted effect of over 20% in size
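AmpC (5.3 nM in the dispensed reagent) in 20 mM phosphate pH 7.0 with 0.01% (detergent screen) or 0.0001% Triton X-100 was preincubated with compounds for 15 min at room temperature. Nitrocefin was then added from an 800 uM solution, and hydrolysis was followed at 480 nm.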
Numbers stand for hits; - = inactive; ? = inconclusive; . = not tested or not shown; [ ] = another dose, or the depositor's remark. Unless noted, calls come from the whole dose curve; as a rule, active = well fitted curve in the direction sought with a large enough effect; inconclusive = small, poorly fitted or top-dose-only effect, or another doubt; inactive = no such curve, though single readings can be large; an effect the other way counts as inactive or inconclusive.

SMILES	SARS PLP yeast	Shiga inhibitor	AMA1 RON2 block	Cycloheximide cs	AmpC detergent	AmpC no deterg
O=C(OCc1cnc(Cl)s1)c1ccccc1Cl	-	-	-	16	-	-
COc1ccc(S(=O)(=O)N2CCCCC2)cc1NC(=O)c1ccc([N+](=O)[O-])o1	-	44	-	23	-	-
COc1ccccc1OC(=O)c1ccc2nsnc2c1	-	-	-	9.9	-	-
O=C(COc1ccc2c(-c3ccccc3)cc(=O)oc2c1)NC1CCS(=O)(=O)C1 (centres undefined)	-	.	-	.	-	-
COc1ccccc1Nc1cc(C(=O)NCc2cccs2)c2ccccc2n1	.	.	.	.	-	.
CSc1ccccc1NC(=O)c1ccc(Br)o1	-	45	-	36	-	-
CS(=O)(=O)c1ccccc1C(=O)Nc1ccc(-c2nc3ccccc3o2)cc1	-	65	-	31	-	-
O=C(NCc1ccc(-c2nc3ccccc3s2)cc1)c1ccco1	-	71	-	34	-	-
COc1ccc(S(=O)(=O)N2CCCc3ccccc32)cc1OC	-	55	-	33	-	-
CCCNC(=O)c1ccccc1NC(=O)c1ccc(CSc2ccccc2)cc1	-	26	-	17	-	-
CC(C(=O)NC1CCCCC1)N(Cc1ccc(F)cc1)C(=O)c1snc(C(N)=O)c1N (centres undefined)	-	-	-	-	-	-
c1ccc(CNc2nc3ccccc3[nH]2)cc1	-	-	-	26	-	-
Cc1nc(NNC(=O)c2ccc(Cl)cc2Cl)cc(-c2ccccc2)n1	-	-	-	-	-	-
Cc1ccc(NC(=O)C(=O)NCc2ccco2)cc1	.	.	.	.	-	.
COCCNC(=O)c1ccc(S(=O)(=O)N2CCCc3ccccc32)cc1	-	74	-	29	-	-
COc1ccc(C(=O)NNC(=S)NC(=O)c2cccs2)cc1	-	-	-	-	-	-
CCOC(=O)C1=CC(=O)CC(C)(C)O1	.	.	-	.	.	.
CC(O)CO (centres undefined)	-	.	-	.	-	-
Nc1ccc(C(=O)OCc2ccncc2)cc1[N+](=O)[O-]	-	-	-	-	?	-[11.4 µM]
O=C(Nc1ccccc1[N+](=O)[O-])c1cc(S(=O)(=O)N2CCOCC2)cs1	-	-	-	19	-	-
Cc1ccc(Oc2ncccc2COC(=O)Nc2ccccc2C)cc1	-	-	-	-	-	-
CC(C)(C)N1C(=O)c2ccc(C(=O)Nc3ccc(C(=O)O)cc3)cc2C1=O	-	-	-	-	-	-
Cc1nc2scc(-c3cccs3)c2c(=O)[nH]1	-	-	-	-	-	-
COc1ccc2nc(N3CCCC3)[nH]c2c1	-	-	-	19	-	-
O=C(Nc1ccccc1)c1ccc2snnc2c1	-	67	-	25	-	-
SMILES	SARS PLP yeast	Shiga inhibitor	AMA1 RON2 block	Cycloheximide cs	AmpC detergent	AmpC no deterg
COc1ccc(C(=O)Nc2cnc(NC(=O)c3cccs3)cc2C)cc1	-	-	-	46	-	-
Cc1ccc(C)c(NC(=O)CSc2nnc([C@@H](N)Cc3c[nH]c4ccccc34)o2)c1	-	-	-	-	-	-
CC(C)[C@H](NC(=O)c1ccco1)C(=O)OCC(=O)NC12CC3CC(CC(C3)C1)C2	-	59	-	21	-	-
O=C(COC(=O)c1cnccn1)NCCc1ccc(Cl)cc1Cl	-	-	-	-	-	-
CCOC(=O)c1cc(C(=O)Nc2cccc(C)c2)nn1C	-	155	-	40	-	-
C#CCSC1=C(C#N)C(c2cccs2)C(C(=O)OCC)=C(C)N1 (centres undefined)	-	-	-	24	?	-
Cn1c(=O)c2c(n3ncnc13)NC(=O)CC2c1cccc(F)c1 (centres undefined)	.	.	.	.	-	.
COc1cccc(S(=O)(=O)Nc2ccc(C(=O)N3CCCCCC3)cc2)c1	-	-	-	-	-	-
CCCCN(C)CCCNC(=O)c1ccc(N2CCCC2=O)cc1	-	-	-	-	-	-
